This note sets out measurements from PubChem BioAssay AID1851 (National Center for Advancing Translational Sciences (NCATS), 2009).

Screen size: about 16,000 compounds; about 5,800 (36%) were called active. Inconclusive results (about 23%) are left out. The list shows a part of the results. Unmarked numbers belong to inactive results. The call rests on the fitted dose curve; in most records, active means well fitted curve in the direction sought with a large enough effect; inconclusive means small, poorly fitted or top-dose-only effect, or effect the other way; inactive means no such curve, though single readings can be large or run the other way.
On the % scale 0 is the no-effect control and ±100 the full control effect.

Cytochrome P450 2C19 (Homo sapiens), sequence (P33261 whole entry, looked up): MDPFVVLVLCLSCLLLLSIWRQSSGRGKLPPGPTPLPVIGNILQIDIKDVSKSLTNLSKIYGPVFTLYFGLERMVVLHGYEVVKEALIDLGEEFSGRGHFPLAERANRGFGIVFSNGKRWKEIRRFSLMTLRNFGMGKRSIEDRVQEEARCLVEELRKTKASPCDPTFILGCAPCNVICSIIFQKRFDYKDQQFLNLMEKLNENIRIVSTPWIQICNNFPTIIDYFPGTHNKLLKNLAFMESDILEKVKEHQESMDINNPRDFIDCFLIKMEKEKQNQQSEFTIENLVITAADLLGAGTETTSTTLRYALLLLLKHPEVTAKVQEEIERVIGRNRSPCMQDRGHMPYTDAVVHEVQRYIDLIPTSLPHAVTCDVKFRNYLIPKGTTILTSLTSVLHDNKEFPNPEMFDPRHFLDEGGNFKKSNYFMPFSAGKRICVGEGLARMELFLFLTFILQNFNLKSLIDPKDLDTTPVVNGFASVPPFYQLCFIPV

This test has as its target Cytochrome P450 2C19 (Homo sapiens) (UniProt P33261). Put plainly: Cytochrome panel assay with activity outcomes. Particulars: recombinant CYP, pro-luciferin dealkylation, luminescence, p450-cyp2c19; series mostly up to 57.1 µM.
`C[C@H](CCC(=O)NCC(=O)O)[C@H]1CC[C@H]2[C@H]3[C@@H](C[C@@H](O)[C@]12C)[C@]1(C)CC[C@H](O)C[C@@H]1C[C@@H]3O`: the AC50 result was “inactive”.
The same measure, in the same setting: the result for `C#CCOC(=O)Nc1ccc(=O)n(Cc2c(Cl)cccc2Cl)c1` reads 1.58 µM (active); that for `CN(C)c1nc2c(c(=O)[nH]c(=O)n2C)n1Cc1ccccc1Br`, “inactive”; that for `O=C(c1ccccc1)[C@H](Nc1ccc2ccccc2c1)c1ccccc1`, 1 µM (active).
Same read-out and setting: with `Fc1ccc(Nc2nc(-c3ccoc3)nc3ccccc23)cc1` the entry was “inactive”; with `O=C(CCCc1ccccc1)N1CCN(c2ccc([N+](=O)[O-])cc2)CC1`, 8.91 µM (active).
As for `CCOC(=O)c1cc(CC)sc1NC(=O)C(c1ccccc1)c1ccccc1`, the AC50 is 8.91 µM (active).
`C=CCCC(=O)Nc1nc(C)c(-c2csc(Nc3ccc(Cl)cc3)n2)s1`: the AC50 is 1.26 µM (active).
Consider `FC(F)(F)c1ccccc1-c1nccc(N2CCNCC2)n1`, for which the AC50 result is “inactive”.
As for `CC(=O)N1CCC2(CC1)CN(c1ccncc1)C2`, the AC50 entry is “inactive”.
As to `O=C(O)CN(CCN(CC(=O)O)CC(=O)O)CC(=O)O.[Mn]`, the activity, negative = inhibition is -2.62% [at 11.4 µM].
Take `COc1ccccc1CC(=O)Nc1cc2oc3ccccc3c2cc1OC`: the AC50 was 6.31 µM (active).
Consider `Cc1ccc(NC(=O)c2nnn(-c3cc(C)cc(C)c3)c2N)cc1`, for which the concentration at half-maximal activity (AC50) was 3.98 µM (active).
The same measure, in the same setting: the result for `COc1ccc(CN(C(=O)Cc2cccs2)C(C(=O)NC2CCCC2)c2ccncc2)cc1` (centres undefined) reads 1.78 µM (active).
Same read-out and setting: the result for `CCNc1ncc2nc(-c3ccc(F)cc3)c(=O)n(C[C@H]3CCCO3)c2n1` reads “inactive”; that for `COC(=O)C(Cc1ccc(OC(=O)c2ccc(C(F)(F)F)cc2)cc1)N1Cc2ccccc2C1=O` (centres undefined), 14.1 µM (active); that for `Cc1noc(C)c1-c1cncnc1N(C)Cc1ccco1`, 2.51 µM (active).
Still for that read-out and setting: the result for `CC(C)NC[C@H](O)c1cc(O)cc(O)c1` reads “inactive”.
In the case of `NC1=C2NC=N[C@@H]2N(C/C=C\c2ccccc2)C=N1`, the activity, negative = inhibition was 7.43% [at 11.4 µM].
For `CC(=O)OC[C@@H]1O[C@H](C/C=N\O[C@@H]2O[C@H](COC(C)=O)[C@@H](OC(C)=O)[C@H](OC(C)=O)[C@H]2OC(C)=O)C=C[C@@H]1OC(C)=O`, the activity, negative = inhibition is 12.3% [at 11.4 µM].
For `Cc1nn(CC(O)COc2ccc3c(c2)CCC3)c(C)c1Br` (centres undefined), the concentration at half-maximal activity (AC50) is 2 µM (active).
On the same count and under the same terms, with `CC(=O)NCCNc1ccnc(-c2ccccc2C)n1` the entry was “inactive”.
Still for that read-out and setting: the result for `O=S(=O)(Nc1ccc(Cc2ccncc2)cc1)c1cccs1` reads 0.0224 µM (active).
As for `O=C(O)[C@@H]1[C@@H](C(=O)Nc2ccccc2)[C@@H]2C=C[C@@H]1O2`, the activity, negative = inhibition was -3.64% [at 11.4 µM].
With `CNCCC=C1c2ccccc2C=Cc2ccccc21`, the activity, negative = inhibition is 19.1% [at 25.6 µM].
For the compound `CCOc1cc(CNCCCN2CCOCC2)cc(Br)c1OCC(=O)Nc1cccc(C(F)(F)F)c1`, the AC50 result was “inactive”.
Still for that read-out and setting: the result for `CC1(C)CCCN(C(=O)c2coc(=O)c(Br)c2)C1` reads “inactive”; that for `O=C(O)/C=C1\NC(=O)c2ccccc21`, “inactive”; that for `Cc1cc(-c2cc(-c3ccc(Cl)cc3)nc(N)c2C#N)co1`, 0.282 µM (active).
